# In PubChem BioAssay (NCI):
# “And” between values parts separate entries of the source, which are not always exact repeats. Equal entries are not always repeated. The panel holds about 83,000 compounds, 20% with a hit somewhere; the sample as a whole holds those more often.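 The test compound was applied at a single concentration to cells in 96-well plates for 48 hours, and percent growth was recorded.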 Values without a mark were called inactive. The source made the active and inactive calls. Rule for the calls: active = growth percent below 10; inactive = the rest.
# System: MDA-MB-468 breast
# Assay: NCI-60 one-dose screen, 48 h (100 = growth as untreated, 0 = no growth, -100 = all killed)
# Details: 10 µM unless noted
row,Compound,growth
1,COc1ccc(-c2nsc3c2NC(=O)CC3c2ccc3c(c2)OCO3)cc1 (stereo not given),10.3%
2,Cn1cc(-c2csc(-c3cn(CCN)c4ccccc34)n2)c2cccnc21,23.2%
3,COc1cc2c(c(OC)c1OC)CCC(c1cccc(C(=O)Nc3cccc(Br)c3)c1)O2 (stereo not given),58.6%
4,CCCCCCCCCCCCCCCc1cc(O)ccc1[N+](=O)[O-],111%
5,Cc1ccc(NCCN2CCCCC2)c2c(=O)c3ccccc3sc12,11.1%
6,Cc1[nH]n(-c2ccccc2)c2nc3nncc3c(-c3ccc(Cl)cc3)c12,95.1%
7,CCc1cccc(C)c1NC(=O)c1sc2nc3c(cc2c1N)C(=O)CCC3,32.5%
8,NCCNc1ccc([N+](=O)[O-])cc1,110%
9,COc1ccccc1CNCCCN1C(=O)c2ccc3c4c(ccc(c24)C1=O)C(=O)N(CCCN)C3=O,-88.1% (active)
10,O=NN(C(=O)NC1CCC(C(=O)O)CC1)C1CCC(C(=O)O)CC1 (stereo not given),96.1%
11,CCCc1cccc(CCC)c1NC(=O)Nc1cc(Cl)cc(Cl)c1,98.8%
12,COc1cc(Nc2ncccc2/C=C/C(=O)c2cc(OC)c(OC)c(OC)c2)cc(OC)c1OC,-2.82% (active)
13,CC1CCc2c(C(=O)Nc3ncc(Cc4cccc([N+](=O)[O-])c4)s3)csc2C1 (stereo not given),12.3%
14,O=C(NCc1ccccc1)c1cccc([N+](=O)[O-])c1,93.8%
15,COc1cc(OC)c(/C=C/S(=O)(=O)Cc2ccc(OC)c(NCC(=O)O)c2)c(OC)c1,-4.64% (active)
16,O=C(Cn1nc(-c2cccc3ccccc23)ccc1=O)NCc1cccc(Cl)c1,12.8% [50 µM]
17,NC(CCc1nc2ccccc2c(=O)[nH]1)C(=O)O (stereo not given),105%
18,COc1cccc(/C=C2\Oc3cc(OCCN4CCCC4)ccc3C2=O)c1,82.8%
19,Cn1c(SSc2ccc(-c3cccnc3)n2C)ccc1-c1cccnc1,72.3% and 93.8%
20,COC(=O)[C@]12CC[C@@H](C)[C@H](C)[C@@H]1C1=CC[C@@H]3[C@@]4(C)C(C=O)=C[C@@](C)(COC(C)=O)[C@@H]4[C@H](O)C[C@@]3(C)[C@]1(C)CC2,-19.2% (active)

row,Compound,growth
1,CN(C)c1ccc(/C=C/c2ccnc3ccccc23)cc1,-9.88% (active)
2,NS(=O)(=O)c1ccc(CCN2C(=O)/C(=C\c3ccc(Cl)cc3)C=C2c2ccc(Oc3ccccc3)cc2)cc1,76.7%
3,CN1C(=O)N(C)C2C1NN=c1s/c(=C\c3ccccn3)c(=O)n12 (stereo not given),88.8%
4,O=C1/C(=C/c2ccccc2)CCC/C1=C\c1ccccc1,63.2%
5,O=S1(=O)N(Cc2ccccc2)[C@@H](Cc2ccccc2)C2O[C@H]2[C@H](Cc2ccccc2)N1Cc1ccccc1 (stereo not given in full),6.52% (active)
6,O=C(O)c1ccccc1NCc1ccco1,95%
7,CCCC(=O)c1cc(C)ccc1OC,113%
8,CC(C)(C)Nc1nc2c(OCCc3ccccc3)cccn2c1-c1ccc(Cl)cc1,-22.4% (active)
9,CC(C)=CCC[C@](C)(O)[C@H]1CC[C@]2(C)[C@@H]1CC[C@@H]1[C@@]3(C)C/C(=C/c4ccco4)C(=O)C(C)(C)[C@@H]3CC[C@]12C,111%
10,N=C(N)c1ccc(-c2ccc(-c3ccccc3)o2)cc1,-68.6% (active)
11,COc1cccc(C2CC(=O)Nc3c2c(C)nn3-c2nc3ccccc3[nH]2)c1OC (stereo not given),71.5%
12,Nc1n[nH]c2cccc(C#Cc3cccc(NC(=O)c4ccc(N5CCOCC5)c(C(F)(F)F)c4)c3)c12,21.8%
13,C=CN(C(=O)N1CCN(c2cc3c(cc2F)c(=O)c(C(=O)O)cn3C2CC2)CC1)c1nc(-c2ccccc2)cs1,100%
14,COc1ccc(Nc2ncccc2NC(=O)c2cn(Cc3cccc(Oc4ccccc4)c3)nn2)cc1,89.8%
15,O=C(OCc1ccc2c(Cl)cc(Cl)c(O)c2n1)c1cc2ccccc2[nH]1,-73.1% (active)
16,O=C(Nc1cccc(Cl)c1)Nc1nc2ccc(-c3cccc4ccccc34)cc2s1,37.6%
17,CC1=CC[C@@H]2C(C)(C)C(=O)CC[C@@]2(C)[C@@H]1COc1ccc2ccc(=O)oc2c1,43.1%
18,CN1CCN(c2ccc(Nc3nc(NCCNC(=O)c4ccccc4)c4sccc4n3)cc2)CC1,45.3%
19,CCCn1c2cc(OCc3cn(-c4ccc(Br)cc4)nn3)ccc2c2ccnc(C)c21,25.6%
20,CCN1CCCC(Nc2cc(C)nc(/N=C(/N)Nc3ccc(Cl)c(Cl)c3)n2)C1 (stereo not given),-83.3% (active)
